Test results published in article PMC7862700, “An all-to-all approach to the identification of sequence-specific readers for epigenetic DNA modifications on cytosine”.

Assays:
Assay in all cases: DAPPL (digital affinity profiling via proximity ligation, sequencing); 10 mM Tris-HCl pH 7.5, 50 mM NaCl, 1 mM DTT, 4% glycerol, room temperature, 30 min; GST-TFs on glutathione beads, 16-mer random dsDNA library, 0.1% formaldehyde crosslink after washing; high values mean tight binding
Settings in all cases: protein: recombinant; tags: N-terminal GST; dsDNA, one strand shown
[1] = target: T1, FEV (Homo sapiens, UniProt Q99581 1-238)
T1 sequence: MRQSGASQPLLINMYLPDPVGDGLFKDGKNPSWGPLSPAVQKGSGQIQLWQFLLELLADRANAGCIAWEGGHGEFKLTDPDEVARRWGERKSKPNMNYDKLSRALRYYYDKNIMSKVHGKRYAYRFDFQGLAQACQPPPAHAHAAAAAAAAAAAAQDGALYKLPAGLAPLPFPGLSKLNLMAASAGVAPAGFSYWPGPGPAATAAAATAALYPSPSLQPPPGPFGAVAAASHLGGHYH
Summary of the method: (§1)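 Yeast served to express human transcription factors as GST fusions, which were then captured on glutathione beads and labelled with DNA barcodes. Pooled with a tag-only sample, they were incubated with 200 nmole of a 16-mer random double-stranded DNA library for 30 min at room temperature in Tris/NaCl/DTT/glycerol buffer, washed, crosslinked with 0.1% formaldehyde, ligated by proximity, amplified by PCR and sequenced. Dividing each hexamer's read frequency for a factor by its frequency for the tag-only sample gives the binding signal.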

[2] = target: ETV5 (Homo sapiens, UniProt P41161 1-510)
ETV5, sequence (P41161 whole entry): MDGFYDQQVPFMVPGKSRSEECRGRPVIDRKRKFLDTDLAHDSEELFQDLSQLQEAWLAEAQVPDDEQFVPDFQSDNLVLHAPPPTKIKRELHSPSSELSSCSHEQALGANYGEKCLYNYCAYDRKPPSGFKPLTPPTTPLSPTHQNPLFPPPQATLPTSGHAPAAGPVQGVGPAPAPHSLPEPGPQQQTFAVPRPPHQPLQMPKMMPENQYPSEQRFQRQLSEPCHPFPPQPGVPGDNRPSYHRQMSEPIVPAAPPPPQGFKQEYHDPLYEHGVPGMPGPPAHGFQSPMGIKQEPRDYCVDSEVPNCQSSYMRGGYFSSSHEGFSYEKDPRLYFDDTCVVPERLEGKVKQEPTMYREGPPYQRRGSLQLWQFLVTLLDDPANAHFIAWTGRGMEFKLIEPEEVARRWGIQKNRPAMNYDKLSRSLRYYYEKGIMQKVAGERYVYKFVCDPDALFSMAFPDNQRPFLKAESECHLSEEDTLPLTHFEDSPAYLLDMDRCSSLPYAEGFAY
Summary of the method: as §1

[3] = target: T2, SPIC (Homo sapiens, UniProt Q8N5J4 1-248)
T2 sequence: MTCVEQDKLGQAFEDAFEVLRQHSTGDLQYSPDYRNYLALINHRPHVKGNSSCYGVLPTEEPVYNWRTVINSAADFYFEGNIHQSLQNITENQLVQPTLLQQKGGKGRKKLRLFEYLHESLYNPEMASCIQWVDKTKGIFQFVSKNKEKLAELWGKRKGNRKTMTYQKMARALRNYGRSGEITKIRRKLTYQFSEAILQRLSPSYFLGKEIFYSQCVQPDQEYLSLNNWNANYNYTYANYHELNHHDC
Summary of the method: as §1

[4] = target: ELF4 (Homo sapiens, UniProt Q99607 1-663)
ELF4, sequence (Q99607 whole entry): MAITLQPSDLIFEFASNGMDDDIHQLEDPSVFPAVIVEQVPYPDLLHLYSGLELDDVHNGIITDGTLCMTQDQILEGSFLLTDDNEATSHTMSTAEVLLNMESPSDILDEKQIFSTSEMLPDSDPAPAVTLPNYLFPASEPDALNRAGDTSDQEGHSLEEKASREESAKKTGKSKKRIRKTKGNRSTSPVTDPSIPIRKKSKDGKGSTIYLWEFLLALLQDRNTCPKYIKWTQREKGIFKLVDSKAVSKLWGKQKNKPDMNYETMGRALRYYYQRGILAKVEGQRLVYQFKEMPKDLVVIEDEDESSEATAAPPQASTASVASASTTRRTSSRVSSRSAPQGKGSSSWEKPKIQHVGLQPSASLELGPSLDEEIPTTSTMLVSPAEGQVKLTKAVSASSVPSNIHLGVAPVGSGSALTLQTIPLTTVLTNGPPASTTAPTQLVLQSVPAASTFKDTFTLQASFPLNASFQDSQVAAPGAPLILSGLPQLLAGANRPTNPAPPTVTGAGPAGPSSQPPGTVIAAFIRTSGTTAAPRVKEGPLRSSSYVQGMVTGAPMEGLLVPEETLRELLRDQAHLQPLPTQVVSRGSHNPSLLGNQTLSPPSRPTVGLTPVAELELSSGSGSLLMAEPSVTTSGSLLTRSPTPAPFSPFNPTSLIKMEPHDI
Summary of the method: as §1

[5] = target: T3, ELK4 (Homo sapiens, UniProt P28324-2 1-405)
T3 sequence: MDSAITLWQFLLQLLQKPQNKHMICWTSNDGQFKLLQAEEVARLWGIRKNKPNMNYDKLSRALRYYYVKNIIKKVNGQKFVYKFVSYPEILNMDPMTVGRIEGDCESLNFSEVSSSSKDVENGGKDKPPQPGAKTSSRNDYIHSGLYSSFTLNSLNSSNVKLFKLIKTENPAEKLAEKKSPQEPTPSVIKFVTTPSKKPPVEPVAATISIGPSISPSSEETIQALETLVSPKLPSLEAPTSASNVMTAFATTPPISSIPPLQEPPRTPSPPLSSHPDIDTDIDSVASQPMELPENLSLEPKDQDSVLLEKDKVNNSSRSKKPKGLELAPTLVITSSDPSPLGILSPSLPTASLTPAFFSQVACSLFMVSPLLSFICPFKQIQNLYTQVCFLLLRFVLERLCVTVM
Summary of the method: as §1

[6] = target: T4, ETV2 (Homo sapiens, UniProt O00321 1-342)
T4 sequence: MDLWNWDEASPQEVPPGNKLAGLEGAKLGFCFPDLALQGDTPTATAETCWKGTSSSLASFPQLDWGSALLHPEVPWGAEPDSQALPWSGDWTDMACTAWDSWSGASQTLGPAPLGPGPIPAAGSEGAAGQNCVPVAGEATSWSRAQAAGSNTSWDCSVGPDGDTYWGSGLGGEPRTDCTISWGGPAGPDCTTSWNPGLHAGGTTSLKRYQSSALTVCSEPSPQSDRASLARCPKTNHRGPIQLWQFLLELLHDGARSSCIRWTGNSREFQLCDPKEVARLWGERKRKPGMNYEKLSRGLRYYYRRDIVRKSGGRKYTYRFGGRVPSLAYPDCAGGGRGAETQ
Summary of the method: as §1

[7] = target: T5, ELF3 (Homo sapiens, UniProt P78545 1-371)
T5 sequence: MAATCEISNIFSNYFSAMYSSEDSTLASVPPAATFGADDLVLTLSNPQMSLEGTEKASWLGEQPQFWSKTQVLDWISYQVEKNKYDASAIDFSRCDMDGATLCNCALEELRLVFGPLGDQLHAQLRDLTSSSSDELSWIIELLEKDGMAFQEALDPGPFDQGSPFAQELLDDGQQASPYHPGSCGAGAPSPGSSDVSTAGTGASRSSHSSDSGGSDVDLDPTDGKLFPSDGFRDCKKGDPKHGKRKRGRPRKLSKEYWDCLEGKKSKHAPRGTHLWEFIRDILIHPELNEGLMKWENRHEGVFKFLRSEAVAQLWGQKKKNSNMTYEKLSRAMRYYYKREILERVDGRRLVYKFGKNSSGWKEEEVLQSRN
Summary of the method: as §1

[8] = target: ETV1 (Homo sapiens, UniProt P50549 1-477)
ETV1, sequence (P50549 whole entry): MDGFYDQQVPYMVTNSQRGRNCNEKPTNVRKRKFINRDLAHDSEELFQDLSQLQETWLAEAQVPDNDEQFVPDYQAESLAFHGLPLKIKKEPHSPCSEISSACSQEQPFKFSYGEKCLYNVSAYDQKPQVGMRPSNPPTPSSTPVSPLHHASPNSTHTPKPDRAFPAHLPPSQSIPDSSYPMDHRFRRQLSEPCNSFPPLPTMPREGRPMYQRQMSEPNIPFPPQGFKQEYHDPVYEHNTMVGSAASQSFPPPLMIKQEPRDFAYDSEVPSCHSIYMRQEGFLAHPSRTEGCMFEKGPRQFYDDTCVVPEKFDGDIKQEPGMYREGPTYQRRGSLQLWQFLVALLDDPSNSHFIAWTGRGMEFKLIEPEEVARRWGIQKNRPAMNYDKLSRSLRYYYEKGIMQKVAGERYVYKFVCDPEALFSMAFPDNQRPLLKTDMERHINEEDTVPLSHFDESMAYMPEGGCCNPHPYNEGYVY
Summary of the method: as §1

[9] = target: T6, ERF (Homo sapiens, UniProt P50548 1-548)
T6 sequence: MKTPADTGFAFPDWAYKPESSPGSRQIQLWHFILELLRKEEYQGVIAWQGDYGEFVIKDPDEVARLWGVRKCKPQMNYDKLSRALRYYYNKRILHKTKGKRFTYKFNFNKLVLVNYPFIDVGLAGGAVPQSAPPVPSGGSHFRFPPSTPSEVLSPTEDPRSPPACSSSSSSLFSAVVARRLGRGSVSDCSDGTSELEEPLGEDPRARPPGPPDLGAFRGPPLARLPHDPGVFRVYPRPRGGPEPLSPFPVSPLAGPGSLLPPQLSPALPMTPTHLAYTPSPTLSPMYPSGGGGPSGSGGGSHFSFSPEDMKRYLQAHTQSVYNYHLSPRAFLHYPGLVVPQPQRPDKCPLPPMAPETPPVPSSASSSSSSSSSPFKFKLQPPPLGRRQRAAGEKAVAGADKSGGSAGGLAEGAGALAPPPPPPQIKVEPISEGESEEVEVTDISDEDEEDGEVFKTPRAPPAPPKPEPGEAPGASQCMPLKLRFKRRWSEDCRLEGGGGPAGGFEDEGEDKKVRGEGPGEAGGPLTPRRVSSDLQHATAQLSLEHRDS
Summary of the method: as §1

[10] = target: T7, ETV3L (Homo sapiens, UniProt Q6ZN32 1-361)
T7 sequence: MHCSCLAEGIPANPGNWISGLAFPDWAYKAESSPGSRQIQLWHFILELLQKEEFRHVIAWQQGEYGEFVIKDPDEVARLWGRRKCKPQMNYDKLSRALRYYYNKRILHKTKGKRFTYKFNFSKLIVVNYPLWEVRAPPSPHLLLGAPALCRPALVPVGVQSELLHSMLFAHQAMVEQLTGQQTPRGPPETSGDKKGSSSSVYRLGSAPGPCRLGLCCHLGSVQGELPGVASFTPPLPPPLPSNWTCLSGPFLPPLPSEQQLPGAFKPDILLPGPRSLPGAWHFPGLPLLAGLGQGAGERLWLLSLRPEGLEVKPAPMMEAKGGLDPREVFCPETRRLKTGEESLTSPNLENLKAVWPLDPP
Summary of the method: as §1

[11] = target: T8, ETS2 (Homo sapiens, UniProt P15036 1-469)
T8 sequence: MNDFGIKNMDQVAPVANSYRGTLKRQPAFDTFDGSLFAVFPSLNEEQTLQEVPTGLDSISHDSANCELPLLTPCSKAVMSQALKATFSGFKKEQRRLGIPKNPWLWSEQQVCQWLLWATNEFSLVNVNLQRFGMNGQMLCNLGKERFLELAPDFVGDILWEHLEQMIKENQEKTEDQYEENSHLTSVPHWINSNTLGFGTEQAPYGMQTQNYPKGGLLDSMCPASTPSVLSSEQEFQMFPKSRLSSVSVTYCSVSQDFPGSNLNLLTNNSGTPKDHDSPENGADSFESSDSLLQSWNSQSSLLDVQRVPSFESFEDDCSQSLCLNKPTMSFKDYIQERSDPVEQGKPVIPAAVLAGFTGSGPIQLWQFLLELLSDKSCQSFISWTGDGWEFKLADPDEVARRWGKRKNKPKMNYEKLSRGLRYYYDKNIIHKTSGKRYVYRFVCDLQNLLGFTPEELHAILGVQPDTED
Summary of the method: as §1

[12] = target: T9, SPDEF (Homo sapiens, UniProt O95238 1-335)
T9 sequence: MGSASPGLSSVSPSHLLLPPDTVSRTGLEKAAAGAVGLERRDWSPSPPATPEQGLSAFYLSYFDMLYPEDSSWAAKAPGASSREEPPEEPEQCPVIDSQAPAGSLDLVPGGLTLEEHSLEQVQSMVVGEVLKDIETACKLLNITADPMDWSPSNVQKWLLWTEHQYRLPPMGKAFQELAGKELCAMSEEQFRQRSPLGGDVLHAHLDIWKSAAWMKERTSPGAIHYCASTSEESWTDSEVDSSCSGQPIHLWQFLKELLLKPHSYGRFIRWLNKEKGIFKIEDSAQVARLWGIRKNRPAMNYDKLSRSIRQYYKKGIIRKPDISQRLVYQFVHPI
Summary of the method: as §1

[13] = target: T10, ETV7 (Homo sapiens, UniProt Q9Y603 1-341)
T10 sequence: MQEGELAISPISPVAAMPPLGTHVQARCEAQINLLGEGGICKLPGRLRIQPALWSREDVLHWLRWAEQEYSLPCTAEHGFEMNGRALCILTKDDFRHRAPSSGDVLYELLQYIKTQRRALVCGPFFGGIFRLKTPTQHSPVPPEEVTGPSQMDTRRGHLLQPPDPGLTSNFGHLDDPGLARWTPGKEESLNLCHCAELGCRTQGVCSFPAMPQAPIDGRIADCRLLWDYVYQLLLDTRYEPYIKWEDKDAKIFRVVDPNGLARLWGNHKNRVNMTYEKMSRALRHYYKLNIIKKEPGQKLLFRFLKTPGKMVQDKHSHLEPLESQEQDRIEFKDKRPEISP
Summary of the method: as §1

[14] = target: T11, ETV3 (Homo sapiens, UniProt P41162-2 1-143)
T11 sequence: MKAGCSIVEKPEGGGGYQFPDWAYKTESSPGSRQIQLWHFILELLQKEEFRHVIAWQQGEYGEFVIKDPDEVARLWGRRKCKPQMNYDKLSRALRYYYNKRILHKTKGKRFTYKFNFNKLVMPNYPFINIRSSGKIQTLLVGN
Summary of the method: as §1

[15] = target: ETV6 (Homo sapiens, UniProt P41212 1-452)
ETV6, sequence (P41212 whole entry): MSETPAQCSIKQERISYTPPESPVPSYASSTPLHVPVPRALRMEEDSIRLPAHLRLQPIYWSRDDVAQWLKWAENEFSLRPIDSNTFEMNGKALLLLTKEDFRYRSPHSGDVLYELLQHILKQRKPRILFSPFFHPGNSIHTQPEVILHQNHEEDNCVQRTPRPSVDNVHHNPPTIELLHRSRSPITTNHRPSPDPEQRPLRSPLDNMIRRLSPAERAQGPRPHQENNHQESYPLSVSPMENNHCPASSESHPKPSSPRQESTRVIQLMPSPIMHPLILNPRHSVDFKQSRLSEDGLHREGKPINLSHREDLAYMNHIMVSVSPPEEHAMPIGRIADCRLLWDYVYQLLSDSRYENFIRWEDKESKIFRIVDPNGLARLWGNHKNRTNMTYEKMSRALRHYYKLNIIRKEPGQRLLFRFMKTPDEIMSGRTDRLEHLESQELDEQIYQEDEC
Summary of the method: as §1

[16] = target: T12, ELF5 (Homo sapiens, UniProt Q9UKW6-2 1-255)
T12 sequence: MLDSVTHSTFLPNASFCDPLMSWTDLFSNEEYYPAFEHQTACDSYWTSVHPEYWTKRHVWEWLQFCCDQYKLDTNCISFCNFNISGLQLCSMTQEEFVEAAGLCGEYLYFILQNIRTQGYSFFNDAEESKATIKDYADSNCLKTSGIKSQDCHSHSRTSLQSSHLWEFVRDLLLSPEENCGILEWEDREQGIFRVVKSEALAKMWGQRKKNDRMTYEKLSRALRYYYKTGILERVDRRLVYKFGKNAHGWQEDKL
Summary of the method: as §1

Sequence | binding signal [1] | binding signal [2] | binding signal [3] | binding signal [4] | binding signal [5] | binding signal [6] | binding signal [7] | binding signal [8] | binding signal [9] | binding signal [10] | binding signal [11] | binding signal [12] | binding signal [13] | binding signal [14] | binding signal [15] | binding signal [16]
GGCCTC | 1.07 fold enrichment (6-mer frequency, TF over GST control) | 1.15 fold enrichment (6-mer frequency, TF over GST control) | 1.01 fold enrichment (6-mer frequency, TF over GST control) | 1.12 fold enrichment (6-mer frequency, TF over GST control) | 1.17 fold enrichment (6-mer frequency, TF over GST control) | 1.17 fold enrichment (6-mer frequency, TF over GST control) | 1.05 fold enrichment (6-mer frequency, TF over GST control) | 1.07 fold enrichment (6-mer frequency, TF over GST control) | 1.12 fold enrichment (6-mer frequency, TF over GST control) | 1.12 fold enrichment (6-mer frequency, TF over GST control) | 1.09 fold enrichment (6-mer frequency, TF over GST control) | 1.08 fold enrichment (6-mer frequency, TF over GST control) | 1.05 fold enrichment (6-mer frequency, TF over GST control) | 1.1 fold enrichment (6-mer frequency, TF over GST control) | 1.09 fold enrichment (6-mer frequency, TF over GST control) | 
CACAAT | 1.06 fold enrichment (6-mer frequency, TF over GST control) | 1.1 fold enrichment (6-mer frequency, TF over GST control) | 1.13 fold enrichment (6-mer frequency, TF over GST control) | 1.09 fold enrichment (6-mer frequency, TF over GST control) | 1.12 fold enrichment (6-mer frequency, TF over GST control) | 1.06 fold enrichment (6-mer frequency, TF over GST control) | 1.19 fold enrichment (6-mer frequency, TF over GST control) | 1.09 fold enrichment (6-mer frequency, TF over GST control) | 1.18 fold enrichment (6-mer frequency, TF over GST control) | 1.08 fold enrichment (6-mer frequency, TF over GST control) | 1.13 fold enrichment (6-mer frequency, TF over GST control) | 1.07 fold enrichment (6-mer frequency, TF over GST control) |  | 1.12 fold enrichment (6-mer frequency, TF over GST control) | 1.09 fold enrichment (6-mer frequency, TF over GST control) | 1.06 fold enrichment (6-mer frequency, TF over GST control)
